# Most compounds without a hit are left out; they make up all but 0.84% or so of the library.
# NR5A2 inv ag – inverse agonists of human LRH-1 (NR5A2); O00482; HEK293T StAR-luciferase reporter, LRH-1 transfected, 24 h; inhibition, % at 3.6 µM; 360,000 tested, 0.13% active;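 active = inhibition above the mean inhibition of all tested compounds plus 3 SD, cut at about 73% in these data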;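 note: 0% = DMSO wells and 100% = reporter-only cells lacking LRH-1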
# NCOA3 inh – human NCOA3 inhibition. Q9Y6Q9. HEK293 GAL4-SRC3 luciferase reporter, luminescence. inhibition, % at 3.6 µM. 360,000 tested, 0.17% active;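 active = inhibition above a per-campaign cutoff, the mean of all compounds plus 3 SD, cut at about 60% in these data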;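 note: 0% = DMSO-treated cells and 100% = gossypol-treated cells at 36 µM; higher means less SRC3-driven luciferase light from the GAL4 reporter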
# COUP-TFII inh – inhibitors of human COUP-TFII (NR2F2); HEK293T NGFI-A luciferase reporter, luminescence; inhibition, % at 8.6 µM; 370,000 tested, 0.7% active; AID 686940;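 active = inhibition above a per-plate cutoff, mean inhibition of test wells between control levels plus 3 SD, cut at about 38% in these data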;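 note: cells cotransfected with COUP-TFII expression vector driving the NGFI-A reporter; 0% = median of COUP-TF2 test wells and 100% = reporter-only cells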
# NCOA2 inhibitor – inhibits human steroid receptor coactivator 2; Q15596; HEK293 GAL4-SRC2 luciferase reporter, luminescence; inhibition, % at 9 µM; 370,000 tested, 0.17% active; AID 651957;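 active = inhibition above the mean inhibition of all tested compounds plus 3 SD, set per campaign, cut at about 52% in these data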;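 note: 0% = DMSO treated cells and 100% = cells given Gossypol at 36 µM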
# NCOA1 inh – inhibitors of human steroid receptor coactivator 1 (SRC1); Q15788; HEK293 GAL4-SRC1 luciferase reporter, luminescence; inhibition, % at 3.6 µM; 360,000 tested, 0.12% active;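 active = inhibition above the campaign mean plus 3 SD, with each screening campaign given its own cutoff, cut at about 60% in these data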;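 note: 0% = DMSO treated cells and 100% = gossypol at 36 µM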
# VP16 Luc counter – counter-screen for COUP-TFII antagonists: inhibitors of VP16. shares compounds with COUP-TFII inh. HEK293 Gal4-VP16 luciferase reporter, luminescence. inhibition, % at 8.5 µM. 2,500 tested, 25% active. AID 687007; in the data active = inhibition above about 13%
# NR2F2 inh conf – COUP-TFII (NR2F2) inhibition, confirmation assay | inhibition, % at 8.5 µM | HEK293 NGFI-A luciferase reporter, luminescence | shares compounds with COUP-TFII inh | 2,500 tested, 45% active;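 active = mean inhibition over three repeats above a set limit taken from the earlier primary screen, cut at about 38% in these data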;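 note: 100% = cells given the luciferase reporter alone without the COUP-TF2 vector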
# The depositor's hits bear a star; · = not tested or not shown.
SMILES,NR5A2 inv ag,NCOA3 inh,COUP-TFII inh,NCOA2 inhibitor,NCOA1 inh,VP16 Luc counter,NR2F2 inh conf
N=c1c2c(n(Cc3ccc(F)cc3)c3c1CCC3)CCCC2,55.5,43.6,39.2*,18.5,25.5,3.3,25.4
Cn1c(=O)cc(OCCCC(=O)NCc2cccnc2)c2ccccc21,11.6,12.7,-16.3,-17.9,-23.3,·,·
CC(C)C(NC(=O)Cc1ccccc1)C(=O)N1CCN(c2cccc(Cl)c2)CC1 (centres undefined),-21.1,15.6,64.9*,27.2,-4.8,0.8,13.0
COc1cc(NC(=O)c2ccnc(N)c2)cc(C(=O)Nc2cccc(C(F)(F)F)c2)c1,-23.2,-14.4,8.7,-21.5,-8.0,·,·
CCOC(=O)C1CCN(C(=O)c2ccc(OCC(=O)Nc3cccc(C(F)(F)F)c3)c(OC)c2)CC1,32.6,12.5,65.7*,37.3,24.6,-5.5,59.0*
COC(=O)c1ccc(S(=O)(=O)N2CCCN(Cc3cccc(Br)c3F)CC2)n1C,24.3,15.6,54.8*,27.7,11.9,-5.0,11.1
CC(=O)N1c2ccc(S(=O)(=O)N3CCC(C(=O)N4CCN(c5cc(Cl)ccc5C)CC4)CC3)cc2CC1C (centres undefined),2.5,14.9,43.2*,16.6,-30.7,4.8,18.9
CCCCCCC(=O)N(O)C1CC(=O)N(c2ccc(Br)cc2)C1=O (centres undefined),4.9,3.4,39.9*,21.7,16.4,3.0,51.8*
NC(=O)c1sc2nc3c(c(-c4cccnc4)c2c1N)CCC3,-1.3,19.0,-2.4,-7.5,10.3,·,·
COc1ccc(CC(=O)Nc2ccncc2Cl)cc1,44.0,21.4,50.9*,23.9,-3.0,-4.5,32.4
N=c1c2c(n(Cc3cccc(Cl)c3)c3c1CCC3)CCCC2,75.3*,52.2,64.7*,-0.3,48.0,13.4*,47.4*
COc1ccc(NS(=O)(=O)c2cccc(C(=O)NC3CCN(Cc4ccccc4)CC3)c2)cc1,14.1,17.4,27.7,26.7,-2.5,·,·
CC(=O)OC1CCC2(C)C(CCC3C4CC=C(C(C)=O)C4(C)OC(=O)CC32)C1 (centres undefined),-30.3,-20.9,57.2*,59.2*,5.2,37.4*,44.2*
O=C(CCc1ccc(S(=O)(=O)NCCc2ccccc2)cc1)N1CCN(Cc2ccc3c(c2)OCO3)CC1,30.5,19.6,55.0*,22.3,19.9,10.2,32.9
CC(C)CNS(=O)(=O)c1ccc(CCC(=O)N2CCN(Cc3ccc4c(c3)OCO4)CC2)cc1,23.9,3.9,45.2*,-5.4,5.3,-4.5,16.4
Cn1c(=O)c2c(ncn2Cc2ccc(O)c([N+](=O)[O-])c2)n(C)c1=O,·,·,-3.4,0.5,·,·,·
F[B-](F)(F)COCc1ccccc1C#Cc1ccccc1,·,·,-58.1,-49.1,·,·,·
COCc1cc(N2CCN(C(=O)OC(C)(C)C)C[C@@H]2C)ccc1N1CCN(Cc2ccccc2)[C@@H](C)C1,·,·,37.5*,-2.9,·,5.0,16.4
COc1ccc(S(=O)(=O)Nc2ccc(S(=O)(=O)Nc3nccs3)cc2)cc1,-27.2,-7.7,-1.8,-20.9,-17.3,·,·
CC(=O)c1cccc(NC(=O)C2Cc3c(-c4ccccc4Oc4ccccc4)ccnc3O2)c1 (centres undefined),35.0,-5.4,40.6*,4.4,21.3,-6.6,12.2
Cc1nn(-c2ccccc2)c(C)c1C(=O)OC(C)C(=O)NC1CCCCC1C (centres undefined),20.6,14.0,38.8*,10.9,10.2,1.3,21.2
O=[N+]([O-])c1ccc(CN2CCN(c3ccc([N+](=O)[O-])cc3)CC2)cc1,21.1,10.9,39.8*,13.4,5.1,3.8,20.2
CC1(C)N=C(N)N=C(N)N1c1ccc(Oc2ccc(Cl)cc2)c(Cl)c1,37.3,22.8,69.2*,13.9,23.4,15.7*,65.1*
O=C(Nc1ccc(N2CCOCC2)nc1)c1ccc(C(F)(F)F)cc1,1.2,18.6,48.7*,23.5,7.6,9.8,34.7
CC(C)(C)OC(=O)NCCCCCNC(=O)c1nc[nH]c1C(=O)NCCCCCNC(=O)OC(C)(C)C,34.5,52.5,55.0*,34.4,31.5,1.9,33.3
SMILES,NR5A2 inv ag,NCOA3 inh,COUP-TFII inh,NCOA2 inhibitor,NCOA1 inh,VP16 Luc counter,NR2F2 inh conf
CN(CC(=O)Nc1ccc(Cl)c(C(F)(F)F)c1)C(=O)Cc1n[nH]c(=O)c2ccccc12,-22.3,15.6,45.8*,27.7,-12.6,-4.9,10.2
COc1ccc(C(=O)Oc2cccc(Nc3ncnc4ccccc34)c2)cc1OC,10.8,3.3,17.1,11.6,-8.1,·,·
Cc1ccc2[nH]c3c(NCc4ccco4)ncnc3c2c1,-61.4,-22.0,46.8*,-1.8,-40.7,-139.1,-24.1
C=C1CC2(CC(c3ccccc3)OC(c3ccccc3)C2)OC1=O (centres undefined),4.9,-18.4,46.3*,50.2,-5.7,8.0,-2.1
Cc1ncc(CSc2ccc(Cl)cc2)c(CO)c1O,-11.3,9.6,18.9,5.8,1.5,·,·
FC(F)(F)c1cnc(N2CCCN(C(=S)Nc3ccccc3)CC2)c(Cl)c1,5.9,25.3,39.4*,-3.4,8.1,-6.8,24.6
CN(Cc1nccs1)C(=O)c1cc(COc2cccc3cnccc23)on1,34.8,42.0,54.4*,40.1,28.2,4.6,46.6*
COc1cc(C=CC(=O)c2ccccc2)cc(OC)c1OC,27.4,45.5,-2.6,13.9,23.1,·,·
Cc1ccc(CCNc2ncnc(Cl)c2N)cc1,-20.2,-22.6,63.9*,-8.9,-26.9,-68.5,49.0*
O=C(NCc1cccnc1)c1ccc(COc2ccc(Cl)cc2)cc1,7.3,18.4,66.5*,14.4,-11.8,-17.4,3.6
Cc1ccc(-n2ncc3c2CCCC3NC(=O)c2ocnc2C)cc1C (centres undefined),34.8,27.3,66.3*,17.5,20.8,5.6,61.3*
COc1ccc(S(=O)(=O)NCc2ccncc2)cc1NC(=O)c1ccccc1,11.7,13.8,35.5,-8.2,17.9,·,·
Cn1c(=O)cc(OCCCC(=O)Nc2cc(-c3ccncc3)ccn2)c2ccccc21,·,·,46.3*,·,·,23.4*,39.5*
Fc1ccc(COc2ccc(Br)cc2CNCc2ccncc2)cc1,0.8,-4.1,-0.1,19.3,5.2,·,·
CCCOc1ccc(F)cc1-c1cc(C(=O)Nc2ccc(C(C)C)cc2)[nH]n1,18.5,-8.3,-17.5,10.0,15.5,·,·
O=C(CNC(=O)c1cccc(F)c1)NC1CC1,2.1,9.8,-1.5,-8.5,9.8,·,·
COc1cc(C(=O)Oc2cccc(Nc3ncnc4ccccc34)c2)cc(OC)c1OC,21.8,20.6,60.5*,-1.0,1.8,-3.9,48.7*
CSC1SCC2C(=O)N(C)C(C(C)C)C(=O)OCC(NC(=O)c3cnc4ccccc4n3)C(=O)NC(C)C(=O)N(C)C1C(=O)N(C)C(C(C)C)C(=O)OCC(NC(=O)c1cnc3ccccc3n1)C(=O)NC(C)C(=O)N2C (centres undefined),95.7*,86.3*,51.1*,65.7*,84.9*,29.4*,38.1*
